Measurements as given in PubChem BioAssay.
A number with no mark means an inactive call. Activity calls are given as the source filed them. Cut-off read from the data, not from the text of the source, unless noted: active = inhibition above about 33%; inactive = the rest.

Assays:
[1] = target: Nuclear receptor coactivator 3 (Homo sapiens) (UniProt Q9Y6Q9); assay: NCOA3 GAL4-fusion reporter inhibition – cell-based, luminescence, quadruplicate, confirmation (AID 588792;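 active = mean inhibition over 43.08%, the solvent-only control mean plus 3 SD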;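 note: 0% = DMSO treated cells and 100% = gossypol at 36 µM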); details: HEK293 GAL4-SRC3 luciferase reporter, at 3.6 µM, active compounds read high
Nuclear receptor coactivator 3 (Homo sapiens), sequence (Q9Y6Q9 whole entry, looked up, the tested form may be a part): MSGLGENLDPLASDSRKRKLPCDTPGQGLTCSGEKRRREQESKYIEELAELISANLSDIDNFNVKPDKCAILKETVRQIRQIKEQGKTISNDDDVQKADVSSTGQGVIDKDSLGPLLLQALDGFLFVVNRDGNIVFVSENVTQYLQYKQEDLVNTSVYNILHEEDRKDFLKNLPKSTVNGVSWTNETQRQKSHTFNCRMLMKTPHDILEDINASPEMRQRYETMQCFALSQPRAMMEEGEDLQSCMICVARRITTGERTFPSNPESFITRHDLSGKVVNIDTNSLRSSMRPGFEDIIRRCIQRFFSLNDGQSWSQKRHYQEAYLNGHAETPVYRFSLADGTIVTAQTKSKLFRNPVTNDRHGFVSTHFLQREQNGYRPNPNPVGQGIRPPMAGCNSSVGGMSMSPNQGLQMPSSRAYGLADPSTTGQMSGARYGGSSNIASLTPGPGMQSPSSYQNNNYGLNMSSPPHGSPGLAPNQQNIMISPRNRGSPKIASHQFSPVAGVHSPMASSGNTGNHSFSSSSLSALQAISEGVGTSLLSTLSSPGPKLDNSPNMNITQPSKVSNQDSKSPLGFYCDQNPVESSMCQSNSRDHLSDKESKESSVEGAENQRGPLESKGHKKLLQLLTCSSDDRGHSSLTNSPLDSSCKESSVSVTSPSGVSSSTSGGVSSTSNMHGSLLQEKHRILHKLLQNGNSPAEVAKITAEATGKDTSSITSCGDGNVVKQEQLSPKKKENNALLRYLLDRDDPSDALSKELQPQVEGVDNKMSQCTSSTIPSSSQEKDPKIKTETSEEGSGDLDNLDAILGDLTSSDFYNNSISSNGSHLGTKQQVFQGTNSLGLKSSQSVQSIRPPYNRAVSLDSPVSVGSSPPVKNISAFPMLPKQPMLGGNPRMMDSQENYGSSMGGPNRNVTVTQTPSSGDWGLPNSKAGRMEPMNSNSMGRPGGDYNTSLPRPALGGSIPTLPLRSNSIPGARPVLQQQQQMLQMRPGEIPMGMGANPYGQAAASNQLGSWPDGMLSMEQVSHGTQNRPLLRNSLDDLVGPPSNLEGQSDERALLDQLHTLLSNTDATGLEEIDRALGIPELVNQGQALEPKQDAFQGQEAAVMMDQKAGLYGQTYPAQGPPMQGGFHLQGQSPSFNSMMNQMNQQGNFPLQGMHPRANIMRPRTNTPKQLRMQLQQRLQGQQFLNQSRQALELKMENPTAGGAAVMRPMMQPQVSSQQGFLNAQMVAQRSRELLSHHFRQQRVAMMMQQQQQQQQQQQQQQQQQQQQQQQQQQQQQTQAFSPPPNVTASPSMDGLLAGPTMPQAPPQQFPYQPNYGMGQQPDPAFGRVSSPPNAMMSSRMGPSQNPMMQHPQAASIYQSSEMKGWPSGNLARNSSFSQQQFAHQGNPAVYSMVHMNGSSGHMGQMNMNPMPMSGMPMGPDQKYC

[2] = tested on: transactivating tegument protein VP16 (Human herpesvirus 1), Gal4-VP16 luciferase reporter; assay: repression of VP16-driven luciferase reporter – cell-based, luminescence, high throughput, counter-screen for SRC3 inhibitor project (AID 588794; in the data active = inhibition above about 30%); details: mammalian cells, at 3.6 µM, active compounds read high
[3] = target: Nuclear receptor coactivator 1 (Homo sapiens) (UniProt Q15788); assay: NCOA1 GAL4-fusion reporter inhibition – cell-based, luminescence, quadruplicate, confirmation (AID 588820;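 active = mean inhibition above 46.68%, the untreated control wells mean plus 3 SD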;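 note: 0% = DMSO wells and 100% = gossypol 36 µM treated wells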); details: HEK293 GAL4-SRC1 luciferase reporter, at 3.6 µM, active compounds read high
Nuclear receptor coactivator 1 (Homo sapiens), sequence (Q15788 whole entry, looked up, the tested form may be a part): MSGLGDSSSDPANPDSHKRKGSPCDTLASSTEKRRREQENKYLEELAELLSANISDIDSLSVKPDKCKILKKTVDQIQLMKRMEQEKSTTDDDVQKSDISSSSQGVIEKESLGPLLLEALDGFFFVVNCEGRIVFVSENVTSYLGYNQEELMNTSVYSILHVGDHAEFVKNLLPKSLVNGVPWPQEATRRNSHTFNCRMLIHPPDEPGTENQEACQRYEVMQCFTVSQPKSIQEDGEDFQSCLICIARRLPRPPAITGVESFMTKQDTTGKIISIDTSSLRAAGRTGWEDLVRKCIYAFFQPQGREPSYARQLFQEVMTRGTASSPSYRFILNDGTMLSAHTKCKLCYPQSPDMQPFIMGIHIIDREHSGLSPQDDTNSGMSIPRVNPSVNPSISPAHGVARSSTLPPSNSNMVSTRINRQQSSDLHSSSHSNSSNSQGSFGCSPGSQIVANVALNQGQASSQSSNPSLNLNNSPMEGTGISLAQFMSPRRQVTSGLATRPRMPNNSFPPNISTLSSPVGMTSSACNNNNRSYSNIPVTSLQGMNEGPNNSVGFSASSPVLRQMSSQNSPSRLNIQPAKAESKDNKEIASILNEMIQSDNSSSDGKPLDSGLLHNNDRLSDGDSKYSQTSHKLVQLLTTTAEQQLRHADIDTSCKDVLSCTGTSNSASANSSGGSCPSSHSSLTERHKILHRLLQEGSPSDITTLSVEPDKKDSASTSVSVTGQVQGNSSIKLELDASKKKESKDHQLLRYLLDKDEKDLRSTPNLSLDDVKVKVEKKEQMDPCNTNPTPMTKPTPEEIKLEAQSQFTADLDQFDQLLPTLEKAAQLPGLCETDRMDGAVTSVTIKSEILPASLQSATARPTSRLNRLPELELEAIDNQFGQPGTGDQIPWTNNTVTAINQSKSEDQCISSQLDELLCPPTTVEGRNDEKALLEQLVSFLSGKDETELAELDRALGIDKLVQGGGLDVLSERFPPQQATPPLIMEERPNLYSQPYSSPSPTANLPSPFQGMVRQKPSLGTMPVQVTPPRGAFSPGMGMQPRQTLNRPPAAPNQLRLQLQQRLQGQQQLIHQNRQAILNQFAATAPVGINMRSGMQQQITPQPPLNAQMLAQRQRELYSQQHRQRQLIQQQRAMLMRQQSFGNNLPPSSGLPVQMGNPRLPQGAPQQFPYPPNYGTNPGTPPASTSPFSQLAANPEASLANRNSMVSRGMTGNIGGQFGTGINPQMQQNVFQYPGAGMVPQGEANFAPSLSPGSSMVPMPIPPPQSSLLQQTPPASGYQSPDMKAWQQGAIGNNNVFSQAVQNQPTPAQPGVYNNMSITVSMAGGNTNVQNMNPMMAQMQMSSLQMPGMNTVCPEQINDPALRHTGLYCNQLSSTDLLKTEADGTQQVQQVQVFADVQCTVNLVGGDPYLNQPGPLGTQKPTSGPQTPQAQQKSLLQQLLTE

[4] = repression of VP16-driven luciferase reporter – cell-based, luminescence, high throughput, counter-screen for SRC1 inhibitor project (AID 588824; in the data active = inhibition above about 25%); details: cell-based VP16 transactivation luciferase luminescence; at 3.6 µM; active compounds read high
[5] = StAR promoter reporter inhibitors, counter-screen for LRH-1 inverse agonist project, cell-based, luminescence, high throughput (AID 651611; in the data active = inhibition above about 28%); details: StAR promoter luciferase reporter counterscreen, at 3.6 µM, active compounds read high
[6] = target: Nuclear receptor subfamily 5 group A member 2 (Homo sapiens) (UniProt O00482); assay: NR5A2 activity suppression in reporter cells – cell-based, luminescence, confirmation (AID 651613; in the data active = inhibition above about 42%;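 note: HEK293T cells co-transfected with LRH-1 and StAR promoter luciferase reporter; 0% = vehicle wells and 100% = parental cells lacking receptor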); details: cell-based LRH-1 luciferase reporter, inverse agonism; at 3.6 µM; active compounds read high
Nuclear receptor subfamily 5 group A member 2 (Homo sapiens), sequence (O00482 whole entry, looked up): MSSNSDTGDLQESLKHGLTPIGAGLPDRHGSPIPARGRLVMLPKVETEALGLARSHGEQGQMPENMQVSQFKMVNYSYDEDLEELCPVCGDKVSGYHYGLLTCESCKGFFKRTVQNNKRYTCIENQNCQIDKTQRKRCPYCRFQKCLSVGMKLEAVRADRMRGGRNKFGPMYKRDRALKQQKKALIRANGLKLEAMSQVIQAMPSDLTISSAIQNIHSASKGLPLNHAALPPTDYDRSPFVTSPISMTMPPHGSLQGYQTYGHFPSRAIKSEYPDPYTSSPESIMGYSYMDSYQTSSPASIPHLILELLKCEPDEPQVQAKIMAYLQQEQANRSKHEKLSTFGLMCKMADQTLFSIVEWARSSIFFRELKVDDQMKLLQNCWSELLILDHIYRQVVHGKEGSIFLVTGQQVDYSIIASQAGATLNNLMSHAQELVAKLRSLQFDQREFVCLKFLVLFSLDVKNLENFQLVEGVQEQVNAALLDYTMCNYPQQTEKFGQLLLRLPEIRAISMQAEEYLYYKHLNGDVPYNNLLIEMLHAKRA

[7] = target: Steroidogenic factor 1 (Homo sapiens) (UniProt Q13285); assay: inverse agonism at SF1 nuclear receptor – cell-based, luminescence, high throughput, counter-screen for LRH-1 inverse agonist project (AID 651614; in the data active = inhibition above about 44%;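 note: cells cotransfected with StAR promoter reporter and SF1 expression vector; 0% = vehicle on cells with receptor and 100% = vehicle on cells lacking receptor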); details: cell-based SF1 luciferase reporter, at 3.6 µM, active compounds read high
Steroidogenic factor 1 (Homo sapiens), sequence (Q13285 whole entry, looked up, the tested form may be a part): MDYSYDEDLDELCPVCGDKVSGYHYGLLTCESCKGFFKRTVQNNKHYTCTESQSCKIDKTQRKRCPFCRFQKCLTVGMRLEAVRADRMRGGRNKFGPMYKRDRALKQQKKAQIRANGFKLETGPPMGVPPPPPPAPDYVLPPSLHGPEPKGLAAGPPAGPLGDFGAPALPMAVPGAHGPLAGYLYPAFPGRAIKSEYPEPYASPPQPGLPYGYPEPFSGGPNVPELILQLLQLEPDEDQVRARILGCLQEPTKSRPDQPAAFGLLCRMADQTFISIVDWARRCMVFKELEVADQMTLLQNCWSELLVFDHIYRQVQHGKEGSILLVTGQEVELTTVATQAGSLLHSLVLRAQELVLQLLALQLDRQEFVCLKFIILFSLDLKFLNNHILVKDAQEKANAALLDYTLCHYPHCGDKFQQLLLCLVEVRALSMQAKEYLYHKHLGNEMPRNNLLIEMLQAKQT

[8] = compounds suppressing VP16-driven luciferase signal – cell-based, luminescence, high throughput, counter-screen for LRH-1 inverse agonist project (AID 651615); details: Gal4-VP16 luciferase reporter cells, at 3.6 µM, active compounds read high

Compound	inhibition [1]	inhibition [2]	inhibition [3]	inhibition [4]	inhibition [5]	inhibition [6]	inhibition [7]	inhibition [8]
OCC1OC(n2cnc3c(NCc4ccccc4O)ncnc32)C(O)C1O (stereo not given)	81% (active)	82.1% (active)	45.3%	80% (active)	87.5% (active)	102% (active)	90.3% (active)	86.1% (active)
Cn1cc(/C=C/c2cc[n+](C)cc2)c2cc(Cl)ccc21	21.6%	43.1% (active)	21.5%	38.8% (active)	47.9% (active)	81.2% (active)	78.8% (active)	73.9% (active)
Cc1cccc2cc(-c3ccccc3)c(-c3ccccc3)c[n+]12	4.1%	37% (active)	5.14%	40.4% (active)	18.2%	106% (active)	63.2% (active)	81.7% (active)
Nc1ncn([C@@H]2O[C@H](CO)[C@@H](O)[C@H]2O)c(=O)n1	76.7% (active)	57.1% (active)	-17.7%	45.7% (active)	69.6% (active)	90.2% (active)	82.3% (active)	80.9% (active)
COc1ccc(C=C2CS(=O)(=O)CC(=Cc3ccc(OC)cc3)C2=O)cc1	29.7%	46.8% (active)	-73.9%	55.9% (active)	43.9% (active)	83% (active)	83.7% (active)	80.1% (active)
CCC(=O)NC(c1ccc(Cl)cc1Cl)c1ccc2cccnc2c1O (stereo not given)	16.2%	34.1% (active)	59.7% (active)	51.3% (active)	83.4% (active)	92.7% (active)	87.2% (active)	72.7% (active)
c1cc(CNc2ccc3c(c2)OCCO3)ccn1	-1.65%	-11.2%	-6.52%	-0.58%	10%	2.45%	14.8%	-8.35%
Cc1sc(NC(=O)/C=C/c2ccc3c(c2)OCO3)nc1-c1ccccc1	24.4%	59.1% (active)	32.1%	57.7% (active)	42.9% (active)	74.9% (active)	74.1% (active)	70.9% (active)
CN(Cc1cnc2nc(N)nc(N)c2n1)c1ccc(C(=O)NC(CCC(=O)O)C(=O)O)cc1 (stereo not given)	66.2% (active)	22%	52.3% (active)	10.5%	76.1% (active)	50.5% (active)	46.2% (active)	19.9%
O=C(CSc1nc2sc3c(c2c(=O)n1-c1ccccc1)CCCC3)NCc1ccco1	7.86%	-11.9%	4.53%	-16.3%	8.53%	15.3%	10.7%	3.41%
COc1ccc(C(=O)Nc2nnc(Cc3cccs3)s2)cc1OC	19%	54.2% (active)	-3.67%	52.5% (active)	51.5% (active)	70.7% (active)	66.1% (active)	72.3% (active)
Cn1cnc([N+](=O)[O-])c1Sc1nc(N)nc2c1ncn2C1OC(CO)C(O)C1O (stereo not given)	43.8% (active)	14.7%	-6.11%	9.12%	56.1% (active)	52% (active)	24.3%	45.1% (active)
COc1cccc(/C=N/Nc2ncnc3c2ncn3Cc2ccccc2)c1O	58.9% (active)	31% (active)	48% (active)	28.4% (active)	84.4% (active)	99.4% (active)	86.1% (active)	78.3% (active)
CC1(C)CC2CC(C)(CN2S(=O)(=O)c2ccc(C(=O)Nc3ccc(S(=O)(=O)N4CCOCC4)cc3)cc2)C1 (stereo not given)	24.1%	42.4% (active)	4.08%	44.1% (active)	22.1%	53.1% (active)	46.4% (active)	57.8% (active)
CN(C)CCOc1ccc2c(c1)C(=O)C(=Cc1ncc([N+](=O)[O-])n1C)C2	54.2% (active)	35.2% (active)	43%	27% (active)	68.6% (active)	88.4% (active)	73.7% (active)	51.6% (active)
Cc1cccc(-n2c(N)c(-c3nc4ccccc4n3C)c3nc4ccccc4nc32)c1	-11.4%	-15%	-14.8%	-15.4%	8.3%	-11.5%	10.3%	1.82%
CCCc1nc2c(=O)n(C)c(=O)nc-2n(C)n1	70.5% (active)	66.6% (active)	18.4%	64% (active)	56.5% (active)	68.8% (active)	72.8% (active)	73.5% (active)
N=c1c2c(-c3ccccc3)c(-c3ccccc3)n(Cc3ccco3)c2ncn1CCO	23.5%	54.5% (active)	41%	56.2% (active)	54.3% (active)	64.8% (active)	64% (active)	74.8% (active)

Compound	inhibition [1]	inhibition [2]	inhibition [3]	inhibition [4]	inhibition [5]	inhibition [6]	inhibition [7]	inhibition [8]
c1ccc(-c2cccc(-c3ccccn3)n2)nc1	75.8% (active)	39.9% (active)	56.6% (active)	32% (active)	82.3% (active)	96.7% (active)	71.8% (active)	41.8% (active)
CCN(CC)c1ccc2nc3ccc(N)cc3[n+](-c3ccccc3)c2c1	81.2% (active)	79.9% (active)	52.3% (active)	81.5% (active)	75.2% (active)	111% (active)	89.2% (active)	92.6% (active)
CC(C)(C)c1ccc(/C=N/Nc2ccc(C(=O)O)cc2)cc1	28.4%	32.6% (active)	13.3%	13.9%	-5.93%	-189%	-79.9%	-20.1%
Cc1nc2cc(NCc3nc4ccccc4n3Cc3ccccc3)ccc2n1C	-99.3%	-51.2%	-116%	-72.9%	-136%	-185%	-209%	-111%
CC1(C)CC(N2CCCC2)=CC(=[N+]2CCCCCC2)C1	23%	49.5% (active)	-16.2%	52.1% (active)	0.24%	95% (active)	61.3% (active)	60.9% (active)
CCc1ccc(-n2cc(-c3ccc(F)cc3)[n+]3c2SCCC3)cc1	17.1%	32.1% (active)	19.1%	35.4% (active)	18.4%	67.7% (active)	60.9% (active)	48.4% (active)
COc1ccc(-c2oc3ccc(N4CCOCC4)cc3c2C#CCO)cc1	10.8%	21.3%	-22.7%	18.5%	54.3% (active)	55.7% (active)	62% (active)	53.4% (active)
N=c1c2c(n(Cc3ccc(Cl)c(Cl)c3)c3c1CCC3)CCCC2	44.7% (active)	74.8% (active)	62.8% (active)	74.8% (active)	61.2% (active)	109% (active)	84.6% (active)	90.7% (active)
CC#CC[N+](C)(C)CCCCCCCCCCCC	32.2%	39.2% (active)	22.1%	32.1% (active)	33% (active)	65.2% (active)	65.9% (active)	63.5% (active)
CCCC(=O)NC(c1ccc(C)cc1)c1ccc2cccnc2c1O (stereo not given)	73.8% (active)	61.9% (active)	61.4% (active)	79% (active)	86.1% (active)	103% (active)	90.8% (active)	83.1% (active)
OC[C@H]1O[C@@H](n2cnc3c(NCc4ccco4)ncnc32)[C@H](O)[C@@H]1O	58% (active)	44.6% (active)	42.5%	51.8% (active)	55.1% (active)	52.9% (active)	51.4% (active)	61.4% (active)
O=C(O)C1CCCN1c1nc(-c2ccc(Cl)c(Cl)c2)cc(C(F)(F)F)n1 (stereo not given)	53.8% (active)	74.4% (active)	48.3% (active)	72.8% (active)	74.5% (active)	97.4% (active)	91.4% (active)	78.2% (active)
O=C(Nc1nc(-c2ccccc2)cs1)c1ccccc1NS(=O)(=O)c1ccc(F)cc1	40.7%	65.5% (active)	45%	60.5% (active)	66.6% (active)	101% (active)	87.5% (active)	79.3% (active)
O=C(Nc1ccon1)c1nc[nH]c1C(=O)NCc1ccccc1	35.1%	52.7% (active)	27.6%	53.3% (active)	50.5% (active)	58.4% (active)	51% (active)	68% (active)
O=C(/C=C/c1cccs1)NC(=S)NNC(=O)c1ccccc1O	76% (active)	77.6% (active)	57% (active)	78.7% (active)	76.8% (active)	106% (active)	91.8% (active)	86% (active)
CCCCC(=O)NC(c1ccccc1)c1ccc2cccnc2c1O (stereo not given)	53.3% (active)	36.9% (active)	27.8%	29.2% (active)	60.3% (active)	69.5% (active)	63.6% (active)	73% (active)
COc1ccc(-n2cc(-c3ccc(C)cc3)[n+]3c2SCC3)cc1	30.8%	55.1% (active)	22.8%	51% (active)	40.9% (active)	83.5% (active)	75.1% (active)	74.9% (active)
